Reference: PubChem BioAssay (EPA / NIEHS)
The source made the active and inactive calls. The calls were made as follows: active = hit-call score of the fitted dose curve at least 0.9, where 1 is the maximum; inactive = score below 0.9.

Read-out: JUN Transcription Factor, JUN (gene 3725)
Experiment: LTEA_HepaRG_JUN: Life Technologies and Expression Analysis (LTEA) Assay for JUN Transcription Factor using HepaRG (AID 2283513)
Conditions: mRNA level, 48 h; actives raise or lower the signal
Description: LTEA_HepaRG is a cell based, multiplexed-readout assay that uses HepaRG, a human liver cell line, with measurements taken at 48 hours after chemical dosing on a 96-well plate.LTEA_HepaRG_JUN is one of 102 assay component(s) measured in the LTEA HepaRG cell culture assay. It is a marker of Cell proliferation, survival, death.Data from the assay component LTEA_HepaRG_JUN was analyzed into 1 endpoint. This assay endpoint, LTEA_HepaRG_JUN, was analyzed with bidirectional fitting relative to DMSO as the negative control and baseline of activity. Using a type of inducible reporter, measures of mRNA induction for gain or loss-of-signal activity can be used to understand regulation of transcription factor activity. To generalize the intended target to other relatable targets, this assay endpoint is annotated to the dna binding intended target family, where the subfamily is basic leucine zipper.
A total of 1060 chemcials from the ToxCast library were tested in eight-point concentration-response experiments. Cell culture and cytotoxicity assays were conducted at Thermo Fisher Scientific's Custom Services facility (Madison, WI). A single lot of human HepaRG cells (Thermo Fisher Scientific, Frederick, MD) was used for the cell culture experiments. 96-well format collagen type I coated plates of human HepaRG cells were prepared using established methods. Briefly, cryopreserved HepaRG cells were thawed, plated at a density of approximately 100,000 cells/well in HepaRG Thaw, Plate, and General Purpose media (HPRG770, Thermo Fisher Scientific), and incubated for 48 hours. 0.5% DMSO was selected as vehicle control to balance the requisite need of DMSO in HepaRG cultures to maintain differentiation (for example, baseline metabolism, proportions of hepatocytes vs. cholangiocytes), while enabling further hepatic receptor pathway activation (for example, PXR and CAR) in response to chemical exposure. 48 hours after plating, the culture medium was replaced with HepaRG Serum-Free Incudtion Media. Cells were exposed to each test chemical in duplicate and maintained in CO2 incubators for another 48 hours. Chemical plates were thawed to room temperature and 200x concentrations of treatment groups were prepared. 8-point conentration-reponse curves were made with the highest exposure at 100 uM, followed by half-log dilutions, all in 0.5% DMSO. Each test plate contained variouse controls, induction positive controls (1mM phenobarbital), cytotoxicity positive controls ([…] aflatoxin B1), vehicle controls (0.5% DMSO), and total lysis controls (0.5% DMSO). Cell morphology images were taken using an Essen IncuCyte FLR automated microscope, with six 96-well plates imaged in about 24 minutes. Images were captured and exported and JPEG files. Spent culture media was transfered to black-well plates for the LDH assay, and remaining media was sorted at -80 C for later use. Cells were treated with RLT buffer and frozen until shipped for gene expression analysis. Total RNA was isolated from the cell suspension in 75 uL of Buffer RLT (Qiagen, Germantown, MD 20874) by Quintiles/Expression Analysis (Durham, NC) using a custom isolation procedure. Total RNA from each plate well was transferred to a preamplification plate. Fluidigm's 96.96 Dynamic ArrayTM (Fluidigm, Amsterdam, the Netherlands) technology was used for gene expression analyses by quantitative reverse transcription polymerase chain reaction (qRT-PCR, performed by Quintiles/Expression Analysis, Durham, NC)89. Standard TaqManTM Assays (Applied Biosystems/ThermoFisher Scientific, Foster City, CA) were used to assess the expression of 93 genes selected based on their selectivity and sensitivity to important hepatic receptors known to be modulated by environmental chemicals; importance in human hepatocyte functionality; and hepatotoxicity. […]

Question: How did the outcome turn out when `CCCCC(CC)COC(=O)CCCCC(=O)OCC(CC)CCCC` (stereo not given) was run?
Answer: inactive

Question: With `CC#C[C@]1(O)CC[C@H]2[C@@H]3CCC4=CC(=O)CCC4=C3[C@@H](c3ccc(N(C)C)cc3)C[C@@]21C` as the compound, how does the AC50 read?
Answer: 33.7 µM (active)

Question: Which outcome does the source give for `CCCCC(CC)COC(=O)CCCCC(=O)OCc1ccccc1` (stereo not given) here?
Answer: inactive

Question: `CC(O)CO` (stereo not given) was tested. Which outcome did it give?
Answer: inactive

Question: With `N#C[C@@H]1CC(F)(F)CN1C(=O)CNC1CC2CCC(C1)N2c1ncccn1` (stereo not given in full) as the compound, how does the outcome read?
Answer: inactive

Question: How did the outcome turn out when `CCCCCCCCOC(=O)CCCCCCCCC(=O)OCCCCCCCC` was run?
Answer: inactive

Question: Which outcome does the source give for `CCCCCCCCCCCCCCCS(=O)(=O)Oc1ccccc1` here?
Answer: inactive

Question: Which outcome does the source give for `CCc1nn(C2CCCCC2)c2cc(C3(C#N)CCC(C(=O)O)CC3)ccc12` (stereo not given) here?
Answer: inactive

Question: For `NC(=O)N(O)[C@@H]1C=C[C@H](Oc2cccc(Oc3ccc(F)cc3)c2)C1`, which AC50 is on record?
Answer: 76.6 µM (active)

Question: How did the outcome turn out when `ClC1=C(Cl)C(Cl)(Cl)C(Cl)=C1Cl` was run?
Answer: inactive

Question: `CC(C)(C)CC(C)(C)c1ccc(O)c(-n2nc3ccccc3n2)c1` was tested. Which outcome did it give?
Answer: inactive

Question: How did the outcome turn out when `COC(=O)CCCCC(=O)OC` was run?
Answer: inactive

Question: `CCN(CC)CCNc1ccc(CNC=O)c2sc3ccc(OC)cc3c(=O)c12` was tested. Which AC50 did it give?
Answer: 79 µM (active)

Question: With `COc1ccc([N+](=O)[O-])cc1N` as the compound, how does the outcome read?
Answer: inactive

Question: Which outcome does the source give for `CC(=O)CC(C)(C)O` here?
Answer: inactive

Question: How did the outcome turn out when `CCC(C)(C)C1CCC(O)CC1` (stereo not given) was run?
Answer: inactive

Question: How did the outcome turn out when `O=c1c(-c2ccc(O)cc2)coc2cc(O)ccc12` was run?
Answer: inactive

Question: How did the AC50 turn out when `NC(=O)N1C(=O)C(C(=O)c2cc(Cl)cs2)c2cc(F)c(Cl)cc21` (stereo not given) was run?
Answer: 30.3 µM (active)

Question: Which AC50 does the source give for `Cc1oc(-c2ccccc2)nc1CCOc1ccc(C[C@H](Nc2ccccc2C(=O)c2ccccc2)C(=O)O)cc1` here?
Answer: 16.5 µM (active)

Question: `C#C[C@]1(O)CC[C@H]2[C@@H]3CCC4=CC(=O)CC[C@@H]4[C@H]3CC[C@@]21C` was tested. Which outcome did it give?
Answer: inactive

Question: With `CC(C)CCCCCCOC(=O)CCCCC(=O)OCCCCCCC(C)C` as the compound, how does the outcome read?
Answer: inactive

Question: For `COCC(C)OCC(C)O` (stereo not given), which outcome is on record?
Answer: inactive

Question: How did the AC50 turn out when `CC(=O)NC1(c2cccc(F)c2)CCN(CC[C@@]2(c3ccc(Cl)c(Cl)c3)CN(c3ccccc3)C(=O)CO2)CC1` was run?
Answer: 62.1 µM (active)

Question: How did the outcome turn out when `CCCCOCCO` was run?
Answer: inactive

Question: Which AC50 does the source give for `CN1CCN(c2ccccc2/C=C2\SCCN(c3ccc(Cl)c(Cl)c3)C2=O)CC1` here?
Answer: 75.5 µM (active)

Question: With `CCc1ccc(CCOc2ccc(CC3SC(=O)NC3=O)cc2)nc1` (stereo not given) as the compound, how does the outcome read?
Answer: inactive

Question: `c1ccc2c(c1)Cc1ccccc1-2` was tested. Which outcome did it give?
Answer: inactive

Question: For `CC(C)(C)c1cccc(C(C)(C)C)c1O`, which outcome is on record?
Answer: inactive

Question: For `CCCCCCCCCCCCc1ccccc1S(=O)(=O)O`, which AC50 is on record?
Answer: 34.7 µM (active)

Question: `O=C(OCCOCCOC(=O)c1ccccc1)c1ccccc1` was tested. Which outcome did it give?
Answer: inactive

Question: How did the outcome turn out when `CCCCCCCCC(=O)O` was run?
Answer: inactive

Question: With `CC[C@H](c1ccc(O)cc1)[C@@H](CC)c1ccc(O)cc1` as the compound, how does the AC50 read?
Answer: 96.5 µM (active)

Question: For `CC(C)(C)c1ccc(O)c(C(C)(C)C)c1`, which outcome is on record?
Answer: inactive

Question: Which outcome does the source give for `c1ccc2c(c1)ccc1ccccc12` here?
Answer: inactive

Question: Which outcome does the source give for `CCCCCCCCCCCCN1CCCC1=O` here?
Answer: inactive

Question: For `Nc1cccc2c(N)cccc12`, which outcome is on record?
Answer: inactive

Question: Which outcome does the source give for `CCOC(=O)CC(O)(CC(=O)OCC)C(=O)OCC` here?
Answer: inactive

Question: With `O=C(O)Cc1cc(I)c(Oc2cc(I)c(O)c(I)c2)c(I)c1` as the compound, how does the AC50 read?
Answer: 52.3 µM (active)

Question: How did the outcome turn out when `CN1CCC[C@H]1c1cccnc1` was run?
Answer: inactive

Question: Which outcome does the source give for `Cc1cc(CCN2CCN(c3nsc4ccccc34)CC2)cc2c1NC(=O)CC2(C)C` here?
Answer: inactive
